High-throughput results as filed in PubChem.
Hits are enriched below; roughly 4% of the tested compounds scored in any of these assays.
EWS-Fli block: blocks EWS/Fli oncoprotein-driven transcription. AID 651661. inhibition, % at 12.6 µM. 0.67% of 350,000 active. A673 NR0B1-luciferase reporter, viability-normalised;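 active = mean inhibition of at least 50% after viability correction, with every replicate also passing that limit; inconclusive = mean reaches 50% but only one of two replicates passes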;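 note: firefly luciferase signal divided by Alamar Blue viability fluorescence both relative to DMSO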
esBAF inh: inhibitors of esBAF chromatin remodeling in mouse ES cells; Bmi1-luciferase knock-in reporter, 24 h; 100% = twice the neutral-well signal; reporter increase, % at 12.5 µM; 2% of 350,000 active; AID 602393; in the data active = activation above about 40%; inconclusive = no clear call, values can overlap the other calls;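 note: a rise in the Bmi1 reporter signal indicates esBAF inhibition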
PAX8 reporter: lowers PAX8-driven luciferase in RMG-I cells | 1.2% of 360,000 active | inhibition, % at 12.6 µM | RMG-I TPO-luciferase reporter, SteadyGlo, 24 h;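 active = mean replicate inhibition at least 60% with every replicate also reaching 60%; inconclusive = only one of the two criteria is met; inactive = mean below 60% and not all replicates reaching 60%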;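 note: luciferase light reporting Pax8 driven TPO promoter activity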
MITF TRPM1 inh: reduces MITF-dependent TRPM1 promoter luciferase signal | SK-MEL-5 TRPM1 promoter luciferase, 24 h | inhibition, % at 12.5 µM | 0.83% of 330,000 active | AID 488899;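 active = mean inhibition across replicates of 60% or more, whatever share of single replicates reaches that level; inconclusive = some that reach 60%, reason not given; inactive = mean inhibition across replicates below 60%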
MITF act: increases MITF-driven TRPM1 promoter luciferase signal | SK-MEL-5 TRPM1-promoter luciferase, 24 h; % of positive control, neutral wells = 0 | activation, % at 12.5 µM | 0.75% of 300,000 active;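 active = mean activation of at least 80% with every replicate also reaching 80%; inconclusive = mean reaches 80% but some replicate falls short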
Wnt act: Wnt/beta-catenin pathway activation; activation, % at 9.35 µM; 1.2% of 300,000 active; Wnt/beta-catenin reporter cell assay, activator, plate reader; in the data active = activation above about 30%, passing the limit was not always enough; inconclusive = no clear call, values can overlap the other calls
A number is an active result; - = inactive; ? = inconclusive; . = not tested or not shown.

SMILES | EWS-Fli block | esBAF inh | PAX8 reporter | MITF TRPM1 inh | MITF act | Wnt act
Cc1ccc(C)c(NC(=O)c2cnn(-c3ccccc3)c2C)c1 | - | - | - | - | . | -
COc1cccc(NC(=O)c2cc(-c3ccc(OC)cc3OC)nc3ccccc23)c1 | - | . | - | . | . | -
CN(C)c1ccc(-c2c(-c3ccc4c(c3)OCO4)noc2-c2ccsc2)cn1 | . | - | . | - | - | .
CN(Cc1ccccc1)C(=O)c1[nH]cnc1C(=O)Nc1cccc(Cl)c1 | - | 44.7 | - | - | - | -
O=C1C=CCCN1C(=O)/C=C/c1cccc(Br)c1 | 64.3 | . | - | . | . | .
CCOc1ccc(N=C(/C(C(=O)C(=O)N2CCOCC2)=C(\O)c2ccccc2)c2ccccc2)cc1 | - | 68 | - | - | 87 | -
C[C@H](CO)N1C[C@H](C)[C@H](CN(C)C(=O)Cc2ccccc2)Oc2ncc(-c3cncnc3)cc2C1=O | - | - | - | . | . | .
COCC#Cc1cnc2c(c1)C(=O)N([C@H](C)CO)C[C@@H](C)[C@H](CN(C)C(=O)Cc1ccccc1)O2 | - | - | - | . | . | .
O=C(CN1C(=O)C2C3C=CC(C3)C2C1=O)Nc1ccc2c(c1)OCCO2 (stereo not drawn) | . | 41 | . | - | - | .
CO[C@@H]1CN(C)C(=O)c2ccc(NC(=O)c3ccccc3)cc2OC[C@H](C)NC[C@H]1C | - | - | - | . | . | .
Fc1ccc(-n2cc(-c3ccccc3)c3c(N4CCOCC4)ncnc32)cc1 | - | . | - | - | - | -
O=C(CCCN1C(=O)/C(=C/c2cccs2)SC1=S)Nc1cccc(O)c1 | - | - | 67.4 | - | - | -
CCc1ccc(Nc2ncnc3nc[nH]c23)cc1 | - | - | - | - | 96.4 | 46.8
CCN1CCc2c(sc(NC(=O)c3ccc(S(=O)(=O)N4CCCC4)cc3)c2C(=O)NC)C1 | - | . | - | 74.3 | - | -
CO[C@H]1CN(C)C(=O)c2cc(NC(=O)Nc3cccc(Cl)c3)ccc2OC[C@@H](C)N(C)C[C@@H]1C | - | - | . | . | . | .
Cc1ccc(C(c2nc3ccccc3[nH]2)n2c(-c3ccccc3)nc3ccccc32)cc1 (stereo not drawn) | - | 70.0 | - | . | . | -
Cc1cccc(/N=C/c2c(O)[nH]c3ccccc23)n1 | . | 74 | . | - | - | .
O=C(COc1ccc(/C=C\[N+](=O)[O-])cc1)N1CCOCC1 | - | . | - | - | - | -
C[C@H](CO)N1C[C@H](C)[C@@H](CN(C)Cc2ccc(Cl)c(Cl)c2)Oc2c(NC(=O)Nc3ccc(C(F)(F)F)cc3)cccc2C1=O | - | - | . | . | . | .
CCCC[C@@H](CNC)NC[C@H](Cc1ccc(O)cc1)NCCc1ccc(OCC)cc1 | - | - | - | 96.2 | - | -
O=C(c1ccccc1)c1cnc(-c2ccccc2)s1 | - | . | - | - | - | -
COc1cc(C(=O)NC2CCN(C)CC2)ccc1Nc1ncc2c(n1)N(C1CCCC1)CCC(=O)N2C(C)C | . | - | . | 74.3 | - | .
C/C(=N/NS(=O)(=O)c1ccc(C)cc1)c1c(O)c2ccccc2oc1=O | - | - | - | - | - | -
O=c1c2[nH]c3ccccc3c2ncn1C1CCCCC1 | . | 61.7 | . | - | . | .
C[C@@H]1CN([C@@H](C)CO)C(=O)c2cc(NS(=O)(=O)c3ccccc3)ccc2O[C@@H]1CN(C)S(=O)(=O)c1cccs1 | - | - | - | . | . | .
SMILES | EWS-Fli block | esBAF inh | PAX8 reporter | MITF TRPM1 inh | MITF act | Wnt act
C=CCN1C(=O)c2cccc3c(N4CCCCC4)ccc(c23)C1=O | - | . | - | - | - | -
C[C@H]1CN([C@@H](C)CO)S(=O)(=O)c2ccc(C#CCN(C)C)cc2O[C@H]1CN(C)C(=O)C1CCC1 | - | - | . | . | . | .
Cc1cc(F)ccc1-c1cc(C(=O)Nc2ccccc2)[nH]n1 | - | - | - | . | . | -
Cc1cccc2nc(=S)n(C(=O)c3ccco3)n12 | . | 75 | . | - | - | .
C/C(=N\NC(=O)c1ccccc1Cl)c1ccccn1 | - | - | - | - | - | -
C=CC(=O)Nc1cccc(Nc2nc(N[C@H]3CC[C@H](N(C)C)CC3)nc3c2ncn3C(C)C)c1 | . | - | . | 90.0 | - | .
COc1ccc(NC(=O)N(C)C[C@H]2Oc3cc(-c4cccc(C(=O)N(C)C)c4)ccc3S(=O)(=O)N([C@H](C)CO)C[C@H]2C)cc1 | - | - | - | . | . | .
CC(C)(C)Nc1nc(Nc2ccc([N+](=O)[O-])cc2)nc(NC(C)(C)C)n1 | - | - | - | - | . | -
CN=Cc1cc(-c2ccccc2)sc1O | . | 64.4 | . | - | - | -
CCC(=O)Nc1cc2nn(-c3ccc(C)cc3)nc2cc1C | 77.0 | - | - | - | - | -
COc1cc(C2C(C#N)=C(N)Oc3c2ccc2ccccc32)ccc1OCC(=O)Nc1ccc(C)cc1 (stereo not drawn) | - | - | - | - | - | -
CCN1CCCC1CNC(=O)c1cc(COc2ccc(C)c(C)c2)on1 (stereo not drawn) | - | 45.0 | - | - | - | -
COc1ccccc1S(=O)(=O)N[C@@H]1C=C[C@@H](CC(=O)NCc2cc(F)cc(F)c2)O[C@H]1CO | - | - | - | . | . | .
N#CC1c2ccccc2-c2ccccc2N1C(=O)c1ccccc1 (stereo not drawn) | 55 | - | - | . | . | -
COc1cc(/C=C/C(=O)OCC(=O)N2CCC(C)CC2)ccc1O | - | - | - | - | - | -
COc1ccc(C2=CC(=O)CC(C)(C)C2)cc1 | - | - | - | - | - | -
COc1ccc2nc(C)cc(NCc3cccc(C(F)(F)F)c3)c2c1 | - | - | - | 69 | - | -
COc1cc(C=C2C(=O)c3ccccc3C2=O)cc(OC)c1 | - | . | - | - | . | -
Cc1ccsc1C(=O)NNC(=S)NCC(C)C | - | - | . | - | - | -
CC1=CC(=C2N=C(c3ccccc3)OC2=O)C=C(C)O1 | . | 64.0 | . | - | . | .
Cc1ccc(C2Nc3ccccc3-c3nc4ccccc4n32)o1 (stereo not drawn) | . | 68 | . | - | - | .
C[C@H]1CCCCO[C@@H](CN(C)Cc2ccc3c(c2)OCO3)[C@@H](C)CN([C@@H](C)CO)C(=O)c2cc(NC(=O)Nc3cccc4ccccc34)ccc2O1 | - | - | - | . | . | .
CC(=NC1CC1)C1=C(O)c2ccccc2C1=O | . | - | . | - | 97.7 | -
Cc1ccc(-n2c(-c3ccccc3)c[n+]3c2CCc2ccccc2-3)c(C)c1 | - | . | 91 | 76 | - | -
O=c1[nH]c(/C=C/c2cccc3ccccc23)nc2ccccc12 | - | . | - | - | - | -
C[C@H]1CN([C@@H](C)CO)C(=O)Cc2cc(NC(=O)Nc3ccc(C(F)(F)F)cc3)ccc2O[C@H]1CN(C)C(=O)Nc1ccc(C(F)(F)F)cc1 | - | - | 86 | . | . | .
Fc1ccc2nc(Nc3nc4cc5c(cc4s3)OCCO5)sc2c1 | . | . | - | - | 85 | .
C[C@@H]1CN([C@@H](C)CO)C(=O)c2cccc(NC(=O)C3CCCCC3)c2O[C@@H]1CN(C)C(=O)Nc1ccc(C(F)(F)F)cc1 | - | - | - | . | . | .
CCOc1cc(/C=N\NC(=O)Cc2ccccc2)ccc1OCC(=O)Nc1ccc(C)c(C)c1 | . | - | . | 64.0 | - | .
CCc1ccccc1NC(=O)CCCN1C(=O)c2cccnc2C1=O | - | - | - | - | - | -
